Compound activity: PubChem, National Center for Advancing Translational Sciences (NCATS)
Coupling enz = coupling enzyme interference in Giardia aldolase counter-screen | activity change, negative = inhibition, % at 58.2 µM, hits read low | 0.67% of 290,000 active | coupling enzyme system counterscreen, AmpLite Red fluorescence | AID 2472; in the data active means activity change below about -30%
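Counterscreen lacking aldolase: glyceraldehyde-3-phosphate coupling-enzyme reagent preincubated 10 min at RT with compound (at 57.5 uM final), then substrate/coupling system with AmpLite Red added; fluorescence read at 525/598 nm after 20 min RT.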
Tau fluor cs = counter-screen for tau fibril formation inhibitors. 0.93% of 280,000 active. Potency, µM (highest dose often 57.7 µM). tau K18 P301L Alexa594 fluorescence, heparin fibrillization. AID 1463; further: nearly all actives have a fitted effect of over 55% in size
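Human K18 P301L tau (15 uM unlabeled plus 0.24 uM Alexa 594-labeled, final) in 100 mM sodium acetate pH 7 was mixed with compound and 20 uM heparin and incubated 6 hr at 37 C.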
Sfp PPTase inh = Sfp phosphopantetheinyl transferase inhibition | Q9F4F7 | Biochemical Sfp PPTase activity, qHTS | Potency, µM, hits mostly inhibitors | 3.5% of 310,000 active | AID 1490;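 further: the enzyme is Sfp with the accession as filed and its product quenches rhodamine fluorescence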
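Fluorescence-quenching assay with 15 nM Sfp, 5 uM rhodamine-CoA and 12.5 uM BHQ-2-labelled ybbR peptide in pH 7.6 Hepes/MgCl2 buffer. Enzyme was pre-incubated with compound for 15 min at room temperature. Rate was taken from the 30-min fluorescence change (525/598 nm).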
G9a inh = blocks human histone lysine methyltransferase G9a | Potency, µM (series often up to 102 µM), usual class: inhibitors | 8.8% of 350,000 active | G9a H3K9 monomethylation, AlphaScreen, 2 h | AID 504332; further: nearly all actives have a fitted effect of over 75% in size
Target sequence (Q96KQ7 913-1193 limits assumed): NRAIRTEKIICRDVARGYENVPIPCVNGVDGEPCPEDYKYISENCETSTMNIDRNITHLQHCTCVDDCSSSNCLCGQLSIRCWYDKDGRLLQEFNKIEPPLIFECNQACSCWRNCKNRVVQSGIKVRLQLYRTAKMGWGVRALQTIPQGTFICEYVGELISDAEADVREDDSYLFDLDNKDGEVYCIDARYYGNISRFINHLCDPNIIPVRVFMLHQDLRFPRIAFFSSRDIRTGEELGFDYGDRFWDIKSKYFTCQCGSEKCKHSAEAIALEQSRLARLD
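Compounds were preincubated with 20 nM G9a for 15 min, after which biotinylated H3K9 peptide (500 nM) and SAM (20 uM) started a 2 h room-temperature reaction. Monomethylated product was quantified by antibody-based AlphaScreen chemiluminescence.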
Tau ThT inhib = blocks human tau fibril formation measured by thioflavin T; P10636; recombinant tau K18 P301L (four-repeat tau fragment), heparin-induced fibrillization, ThT fluorescence; Potency, µM (titrated, usually from 57.4 µM), most hits filed as inhibitors; 2.1% of 270,000 active; AID 1460; further: nearly all actives have a fitted effect of over 55% in size
Target sequence (P10636 561-689 P618L limits assumed): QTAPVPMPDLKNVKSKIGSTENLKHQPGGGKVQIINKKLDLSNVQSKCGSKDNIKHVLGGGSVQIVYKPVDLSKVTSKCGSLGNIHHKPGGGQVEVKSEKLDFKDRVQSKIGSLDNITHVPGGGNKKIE
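Heparin-induced fibrillization of the P301L-mutant K18 repeat-domain fragment of human tau was followed by ThT binding in quantitative high-throughput format.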
Tau FP inhib = inhibitors of human tau fibril formation; P10636; K18 P301L tau heparin fibrillization, Alexa594 FP, 6 h; Potency, µM (top dose mostly 57.7 µM), most hits filed as inhibitors; 0.39% of 280,000 active; AID 1468; further: nearly all actives have a fitted effect of over 55% in size
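K18 P301L tau (15 uM unlabeled/0.24 uM Alexa 594-labeled, final) + compound + heparin 20 uM final; 100 mM NaOAc pH 7; 6 hr 37 C; ThT 30 uM final added, 1 hr RT; FP ex 555/em 632 nm.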
Large screens that a line does not name were inactive; ! = a repeat was not active; [ ] = another dose, or the depositor's remark. Shown are actives, neighbours in structure and some others; about 11% of the full set was active somewhere. Unless noted, the call rests on the fitted dose curve; in most records, active means well fitted curve in the direction sought with a large enough effect; inconclusive means small, poorly fitted or top-dose-only effect, or another doubt; inactive means no such curve, though single readings can be large; an effect the other way counts as inactive or inconclusive.

Cc1cccc(N2CC(=O)N(c3cccc(C)c3)CC2=O)c1	none
O=c1/c(=C\c2cccn2-c2ccccc2)sc2nc3ccccc3n12	G9a inh inconclusive
COCCN1C=C2C(=O)C(C)(OC(=O)c3cccs3)C(=O)C=C2C=C1CCCC(=O)OC (centres undefined)	Coupling enz -35!, Tau ThT inhib inconclusive, Tau FP inhib inconclusive
COc1ccc(CNC(=O)c2ccc(CS(=O)Cc3ccccc3Cl)o2)cc1 (centres undefined)	none (no result: Coupling enz, Sfp PPTase inh)
O=C(C1=C(O)C(=O)N(CCN2CCOCC2)C1c1ccncc1)c1ccco1 (centres undefined)	G9a inh inconclusive
CCn1c(C)nc2cc(C(=O)N/N=C/c3cccc(OC)c3O)ccc21	G9a inh 79µM, Tau ThT inhib inconclusive
CCn1c(C)c2c([n+]1CC)CC(C)(C)CC2=O	G9a inh 16µM
CCc1cc2c(nc1CC)CCN(CC/C(C)=N/OC[C@H]1O[C@H](c3ccccc3)C=C[C@@H]1Oc1ccc(OC)cc1)C2	G9a inh 44.7µM, Tau ThT inhib inconclusive
COCCCNCCCOc1ccc(C(C)(C)c2ccccc2)cc1	Sfp PPTase inh 56µM, G9a inh 2.8µM
Cc1ccccc1NC(=S)NCc1ccc2[nH]c3c(c2c1)CCCC3	G9a inh 40µM
O=C1c2ccccc2N2C(=O)c3ccccc3C2N1O (centres undefined)	G9a inh inconclusive
O=C(CN1C(=O)COc2ccc(S(=O)(=O)N3CCOCC3)cc21)N1CCN(c2cccc(C(F)(F)F)c2)CC1	none (no result: Coupling enz, Sfp PPTase inh)
COC(=O)CCC(=O)OC1(C)C(=O)C=C2C=C3CCCN3C=C2C1=O (centres undefined)	Tau ThT inhib 10µM!, Tau FP inhib inconclusive
CN1CCN(c2ncnc3c2c(-c2ccccc2)cn3-c2ccc(F)cc2)CC1	G9a inh 45µM
NC(=S)N/N=C/c1ccc(C23CC4CC(CC(C4)C2)C3)cc1	none (no result: Tau fluor cs, G9a inh, Tau ThT inhib, Tau FP inhib)
O=C(NCCOc1cccc(Cl)c1Cl)c1cc(-n2cnnc2)ccc1Cl	Tau FP inhib inconclusive
COC(=O)c1ccc(NC(=S)NCC2CC2)cc1	none
CCn1c(C(=O)N2CCc3ccccc3C2)cc2sccc21	G9a inh 50.1µM, Tau ThT inhib inconclusive
COC(=O)CCC(=O)OC1(C)C(=O)C=C2C=C(C3CC3)N(c3ccccc3)C=C2C1=O (centres undefined)	Coupling enz -41, Tau ThT inhib inconclusive
Cc1nn(-c2ccccc2)c2[nH]c(=O)c(CNc3ccc4c(c3)OCCO4)cc12	G9a inh 11µM, Tau ThT inhib inconclusive
Cn1c(N2CCOCC2)cc(=O)n(C)c1=O	none
FC(F)(F)c1ccccc1CN1CCN(C2CCCCCC2)CC1	G9a inh 2.5µM
Cc1cc(C(=O)CSc2cccc[n+]2[O-])c(C)n1-c1ccc(OC(F)F)cc1	none
CCOC(=O)C1CCCN(Cc2sccc2C)C1 (centres undefined)	G9a inh 22µM
COC(=O)C(C(C)C)N1CC(=O)c2ccccc2S1(=O)=O (centres undefined)	none (no result: Tau fluor cs, G9a inh, Tau ThT inhib, Tau FP inhib)
CC(C)=CCCC1(C)C=Cc2c(c(C)cc3c2[nH]c2cc(O)ccc23)O1 (centres undefined)	Tau fluor cs 5.01µM[quencher], G9a inh inconclusive, Tau ThT inhib 28.2µM, Tau FP inhib inconclusive
CC(=O)Nc1nc(=S)n(-c2ccccc2)[nH]1	Sfp PPTase inh 15.8µM, G9a inh 3.98µM
Cc1cc(C)nc(-n2nc(C)cc2NC(=O)c2cccc(S(=O)(=O)N3CCCCC3)c2)n1	G9a inh 8.9µM
C=Cc1ccc(COc2ccc3oc(-c4ccccc4)c(C(=O)OCC)c3c2)cc1	Tau FP inhib inconclusive (no result: Coupling enz, Sfp PPTase inh)
COc1cccc(OCc2cc(C3Nc4ccccc4C(=O)N3Cc3ccco3)ccc2OC)c1 (centres undefined)	Sfp PPTase inh 14µM, G9a inh inconclusive
O=C(Nc1cc(C(F)(F)F)ccc1Cl)C(Sc1n[nH]c(=O)[nH]c1=O)c1ccccc1 (centres undefined)	none
NC(=O)c1ncn([C@@H]2O[C@H](CO)[C@@H](O)[C@H]2O)c1O	G9a inh 25µM!
O=C1c2ccccc2C(=O)N1CC#CCN1CCN(C2CCCCC2)CC1	G9a inh 20µM
